Screens (PubChem BioAssay)
TGFb SMAD3 inh – TGF-b pathway inhibition; 410,000 tested, 1.2% active; HepG2 CAGA-GFP TGF-b/SMAD3 reporter, GFP fluorescence, 18 h; TGF-beta stimulated, 500 pg/mL final; Potency, µM (highest dose often 46.1 µM), for inactives: at the highest dose activity, negative = inhibition, most hits filed as inhibitors; note: % is set by controls: 0 for no effect and ±100 for the full control effect; nearly all actives have a fitted effect of over 65% in size
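HEPG2 CAGA-GFP cells (1000/well, DMEM with 1% FBS) were pre-incubated 2 h at 37 degrees C, given compound by pin tool, then stimulated with TGF-beta at 500 pg/mL final for 18 h before per-cell GFP fluorescence imaging.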
HT1080-NT tox – kills 2HG-producing HT-1080-NT fibrosarcoma cells | HT-1080-NT fibrosarcoma viability, CellTiter-Glo ATP luminescence, 48 h | Potency, µM (doses to about 46.1 µM), for inactives: at the highest dose activity, negative = less viability, hits mostly cytotoxic | 360,000 tested, 1.6% active;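 note: NT is the 2HG producing partner of a matched IDH1 knockdown line; 0% = DMSO-treated cells and -100% = media-only wells without cells; nearly all actives have a fitted effect of over 55% in size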
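HT-1080-NT; 750 cells/well; 5% FBS RPMI; 48 h compound, 37 degrees C; CellTiter-Glo luminescence; curve fitting and curve-class assignment.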
KB-V1 cytotox – KB-V1 MDR subline cytotoxicity; KB-V1 MDR cells viability, CellTiter-Glo, 72 h; Potency, µM (highest dose often 46.1 µM), most hits filed as cytotoxic; 400,000 tested, 3.4% active; note: % is set by controls: 0 for no effect and ±100 for the full control effect; nearly all actives have a fitted effect of over 60% in size
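Potencies derive from concentration-effect curves fitted to normalized luminescence (CellTiter-Glo) of KB-V1 cells treated for 72 h at 37 degrees C in phenol-red-free DMEM containing 10% FBS.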
HepG2 tox – HepG2 cytotoxicity, counter-screen for TGF-b inhibitors; 410,000 tested, 0.76% active; AID 588856; HepG2 CAGA-GFP viability, ATP luminescence, 18 h; Potency, µM (highest dose often 46.1 µM), without a hit: at the top dose activity change, negative = cytotoxicity, most hits filed as cytotoxic
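HepG2 CAGA-GFP cells (1000/well, DMEM with 1% FBS) received compound, then TGF-beta at 500 pg/mL final, and were incubated 18 hours at 37 degrees C. Viability was read by CellTiter-Glo luminescence. Media-only wells were set as complete cell-killing and DMSO as no toxicity.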
HT1080 IDH1KD tx – kills HT-1080 cells with IDH1 knockdown | HT-1080 IDH1 knockdown viability, ATP luminescence, 48 h | Potency, µM (titrated, usually from 46.1 µM), for the others: top-dose activity, negative = toxicity, actives largely listed as cytotoxic | 360,000 tested, 2% active | AID 686971;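 note: 0% = DMSO wells and -100% = cell-free medium wells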
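HT-1080-IDH1KD cells (IDH1 knocked down), 750/well in RPMI with 5% FBS, treated with compound 48 h at 37 degrees C. Viability by CellTiter-Glo luminescence, normalised to DMSO and no-cell wells; concentration-response curves classed.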
KB-3-1 cytotox – kills parental KB-3-1 adenocarcinoma cells. Potency, µM (titrated, usually from 46.1 µM), hits mostly cytotoxic. KB-3-1 viability, CellTiter-Glo ATP luminescence, 72 h. AID 1347075. 400,000 tested, 1.4% active; note: % is set by controls: 0 for no effect and ±100 for the full control effect; nearly all actives have a fitted effect of over 60% in size
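Parental KB-3-1 adenocarcinoma cells in phenol-red-free DMEM with 10% FBS were pin-treated with compounds at several concentrations, incubated 72 h at 37 °C, and viability read by CellTiter-Glo luminescence; concentration-effect curves were fitted after normalization.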
Numbers without * were called inactive; i = inactive; ? = inconclusive; · = no result shown; ! = repeats disagree. Only some compounds are listed: those with a hit (about 6.6% of all), similar ones and a draw of the others. Calls come from the whole dose curve; as a rule, active = well fitted curve in the direction sought with a large enough effect; inconclusive = small, poorly fitted or top-dose-only effect, or another doubt; inactive = no such curve, though single readings can be large; an effect the other way counts as inactive or inconclusive. Potency is the fitted concentration of half-maximal effect.

SMILES	TGFb SMAD3 inh	HT1080-NT tox	KB-V1 cytotox	HepG2 tox	HT1080 IDH1KD tx	KB-3-1 cytotox
CCN(c1ccccc1)S(=O)(=O)c1ccc(F)c(C(=O)Nc2ccc(C)cc2)c1	-48%	·	i	-6%	·	i
CC(=O)c1ccccc1OCC(O)CN1CCN(CCN2C(=O)c3cccc4cccc(c34)C2=O)CC1 (configuration not stated)	?	?	i	0%	?	i
COc1ccc(C)cc1NC(=O)C(=O)NCCc1csc2nc(-c3ccccc3F)nn12	0%	·	i	4%	·	i
CCOC(=O)c1ccc(NCc2ccc3c(c2)OCO3)cc1	-6%	19%	21µM*	-4%	5%	i
CS(=O)(=O)N(CC(=O)N1CCCCCC1)c1cccc(Br)c1	?	1%	21µM*	0%	1%	i
CCCc1nc2ccccc2c(=O)n1/N=C/c1c(C)[nH]n(-c2ccc(C)cc2)c1=O	?	16µM*	16µM*	-89%	18µM*	8.2µM*
CCCCc1ccc(N/C(N)=N/c2nc(C)cc(C)n2)cc1	?	33µM*	6.5µM*	16µM*	21µM*	?
COc1ccccc1NC(=O)c1sc2nc3c(cc2c1N)CCCCCC3	50%	·	i	23%	·	i
O=C(NCc1ccccn1)c1cc(-c2ccc(Cl)cc2)nc2ccccc12	-5%	7%	12µM*	-5%	0%	i
COc1ccc(C(=O)Nc2ccc(NC(=O)c3cccs3)cc2)cc1OC	?	·	i	-1%	·	i
CCC(Sc1nc2nccnc2c(=O)n1Cc1ccc(OC)cc1)C(=O)NC1CCCCC1 (configuration not stated)	-27%	·	·	-19%	·	·
CCn1c2ccccc2c2cc(CN3CCN(S(C)(=O)=O)CC3)ccc21	-19%	-5%	3.3µM*	5%	-21%	i
O=C(Nc1nnc(C(F)(F)F)s1)C1COc2ccccc2O1 (configuration not stated)	?	?	?	-38%	23µM*	?
COc1ccc(C(=O)NCc2nnc(SCC(=O)Nc3ccc(F)cc3)n2-c2ccccc2)cc1	-24%	·	i	2%	·	i
CC(=O)Nc1ccc2c(c1)Cc1cc(N3C(=O)C=CC3=O)ccc1-2	16µM*	-12%	i	-72%	?	?
Cc1cccc(CNC(=O)CCCN2C(=O)c3cccnc3Oc3ccccc32)c1	?	·	i	-21%	·	i
COc1ccc(NC(=O)c2c(C)noc2C(C)C)cc1S(=O)(=O)N1CCCCC1	5%	6%	·	-1%	11%	·
Clc1cncc(Cl)c1N/N=C/c1ccncc1	-21%	-14%	?	-23%	?	i
CCCCCc1cc(=O)oc2c(C(CCN3CCCC(C)C3)c3cc(OC)c(OC)c(OC)c3)c(OC)cc(OC)c12 (configuration not stated)	?	?	i	16µM*	?	i
Cc1cc(C)n(-c2ccc(C(=O)Nc3cccc(S(=O)(=O)N(C)C)c3)cc2)n1	?	1%	?	1%	-20%	?
COc1cccc(N2CCN(c3ncnc4c3nc3n4CCCCC3)CC2)c1	?	·	?	-32%	·	16µM*
O=C(O)CCC(=O)N1CCN(S(=O)(=O)c2ccc3ccccc3c2)CC1	2%	-8%	i	-6%	-2%	i
Cc1ccc(NC(=O)CCc2ccccc2)cc1C	-15%	5%	i	-23%	1%	i
COc1ccc(C(=O)N/N=C/c2sc3ccccc3c2O)cc1	0%	?	?	-28%	?	7.3µM*
NC(CO)c1csc(Nc2ccc(C(F)(F)F)cn2)n1 (configuration not stated)	-1%	-15%	i	-33%	-25%	i
SMILES	TGFb SMAD3 inh	HT1080-NT tox	KB-V1 cytotox	HepG2 tox	HT1080 IDH1KD tx	KB-3-1 cytotox
CCOc1cc(-c2ccc(OC(=O)c3ccccc3)c(OC)c2)cc(=O)c2c(C)oc(C)c12	3%	·	·	-6%	·	·
COCCCNc1nc(NCc2ccccc2OC)c2cnn(C)c2n1	3%	·	i	-12%	·	i
O=C(O)c1cccc(NC(=S)NC(NC(=O)c2ccccc2[N+](=O)[O-])C(Cl)(Cl)Cl)c1 (configuration not stated)	9%	7%	i	0%	-1%	i
C=Cc1ccc(Cn2c(C(=O)O)c(CNCc3cc(OC)ccc3OC)c3ccc(C)cc32)cc1	-1%	·	i	-14%	·	i
CC(C)c1csc(CN2CCN(Cc3ccc(F)cc3)C(CCO)C2)n1 (configuration not stated)	3.5µM*	-16%	?	10%	-11%	?
CC1CCc2c(sc3nc(SCC(=O)NCc4ccco4)nc(N)c23)C1 (configuration not stated)	11%	?	13µM*	-9%	?	?
COc1cccc(-c2nn(Cc3ccccc3)cc2CO)c1	-3%	-15%	i	6%	-12%	i
COC(=O)c1cc(=O)n(CCc2ccc(OC)cc2)c(=Nc2ccc(F)c(Cl)c2)s1	?	21µM*	i	-40%	?	?
CC1(C)CC(=O)C(C(C2=C(O)CC(C)(C)CC2=O)c2ccc(Br)s2)C(=O)C1 (configuration not stated)	10µM*	-27%	21µM*	-3%	?	?
Cc1sc(N/N=C/c2cccnc2)nc1-c1ccccc1	-22%	-15%	12µM*	-30%	?	?
CC(C)N1C/C(=C/c2ccsc2)C(=O)/C(=C/c2ccsc2)C1	7.9µM*	?	?	-33%	?	15µM*
COc1ccc(-c2cc(NC=O)c3ncc(-c4cccc(OC)c4)n3c2)cc1	?	?	7.3µM*	3%	9.2µM*	6.5µM*
Cc1cc(C)n2nc(SCC(=O)N3CCN(c4ccc(F)cc4)CC3)nc2n1	-19%	4%	i	1%	2%	i
